# In PubChem BioAssay AID1159524 (National Center for Advancing Translational Sciences (NCATS), 2015):
# In all, about 410,000 compounds went through this assay and about 5,100 (1.2%) were called active. A call without a number means that no potency is given here. About 8% were inconclusive and are not listed. Calls follow the shape of the full dose curve; tested in HEK293T cells. This excerpt belongs to a sample that is enriched for actives.
# Test: High Throughput Screening for Foot and Mouth Disease Virus Antivirals; also: read-out not given here; nearly all actives have a fitted effect of over 45% in size
# Conditions: FMDV antiviral cell-based qHTS; series mostly up to 57.9 µM
# Potency is read from the fitted curve at half-maximal effect.
row,SMILES,Potency
1,COCc1c(C(=O)NC2CCCCC2)cnn1-c1nccc(-c2ccccc2OC)n1,inactive
2,CCOc1ccc(NS(=O)(=O)c2ccc(C(=O)NCC3CCCO3)cc2)cc1 (configuration not stated),inactive
3,Cc1ccc(OC(=O)c2c(C)nn(-c3ccccc3)c2C)cc1,inactive
4,CCn1c(=O)c2ccccc2n(CC(=O)N2CCCc3ccccc32)c1=O,inactive
5,O=C1CC(c2nnc(Cc3ccc(Cl)cc3)o2)CN1c1ccccc1 (configuration not stated),inactive
6,COc1ccccc1C(=O)N[C@@H]1c2ccccc2C2(CCN(Cc3nc(C(C)C)cs3)CC2)[C@H]1O,11.2 µM (active)
7,O=C(c1ccco1)N1CCC[C@@]2(CCN(Cc3nccs3)C2)C1,inactive
8,N[C@@H](C(=O)O)c1ccc(P(=O)(O)O)cc1,inactive
9,O=C(Oc1cc(OC(=O)c2ccccc2)c2c(c1)OC(c1ccc(OC(=O)c3ccccc3)c(OC(=O)c3ccccc3)c1)[C@@H](OC(=O)c1ccccc1)C2)c1ccccc1 (some centres not stated),inactive
10,Fc1ccc2[nH]c3c(N4CCN(Cc5ccc6c(c5)OCO6)CC4)ncnc3c2c1,6.31 µM (active)
11,Cc1ccccc1C(CC(=O)c1cccs1)C(C#N)C#N (configuration not stated),11.2 µM (active)
12,CCn1c(CSc2nc(C)cc(C)n2)nnc1SCC(N)=O,inactive
13,COC(=O)C1CCCCN1Cc1ccc2c(c1)CN(Cc1cc(OC)c3c(c1)OCO3)CCO2 (configuration not stated),inactive
14,O=C1CCCCC1C(=O)c1ccccc1 (configuration not stated),inactive
15,COc1ccc(-n2c(=O)c(-c3cn(C)c4ccccc34)nc3cnc(OC)nc32)cc1,inactive
16,O=C(c1ccccc1)N1CCN(c2cc(-c3ccccc3)nc3cc(-c4cccc(Cl)c4)nn23)CC1,25.1 µM (active)
17,Cc1ccc(Cn2cc(CCC(=O)NCc3ccc(OC(C)C)cc3)c3ccccc32)cc1,inactive
18,O=C(CSc1nccn1Cc1ccc(F)cc1)NCc1ccccc1,inactive
19,O=C1CCN(Cc2ccc(-c3ccccc3)cc2)CCN1Cc1ccccn1,inactive
20,Cc1ccc(CC2(O)CCN(CCOc3ccc(O)cc3)CC2)cc1,inactive
21,COc1ccc(CNC(=O)COc2ccccc2C(=O)c2cnn(-c3ccccc3)c2)cc1OC,inactive

row,SMILES,Potency
1,O=S(=O)(NCC(c1ccccc1)N1CCc2ccccc21)c1ccccc1 (configuration not stated),inactive
2,COc1cc(C(=O)N2CCC(c3ccncc3)CC2)cc(OC)c1OC,inactive
3,CCC1(C2CCN(C(=O)c3cccc(F)c3F)CC2)NC(=O)N(CCc2scnc2C)C1=O (configuration not stated),inactive
4,O=C(Nc1cccc(F)c1)N1CC[C@@]2(CCCN(C(=O)Oc3ccccc3)C2)C1,inactive
5,Cc1ccc(S(=O)(=O)N2CCC(C(=O)Nc3cc(C)ccc3C)CC2)cc1,inactive
6,COc1ccccc1C1CN(CCNC(=O)C2=CCCC2)Cc2ccccc2O1 (configuration not stated),inactive
7,Cn1c(=O)oc2cc(S(=O)(=O)N3CCC(C(=O)Nc4ccc(OC(F)(F)F)cc4)CC3)ccc21,inactive
8,CC(C)OC(=O)c1ccc(NCc2cc(O)ccc2O)cc1Cl,8.91 µM (active)
9,CCCCNS(=O)(=O)CCNCc1ccccc1OC,inactive
10,COc1ccc(-c2cn3nc(N4CCCC(C(=O)NCCCOC(C)C)C4)sc3n2)cc1 (configuration not stated),inactive
11,CCC1CN(CCNC(=O)c2cccc(C)n2)Cc2cc(OC)ccc2O1 (configuration not stated),inactive
12,CCOc1ccc(NC(=O)C2CCCN(C(=O)Nc3ccccc3)C2)cc1 (configuration not stated),inactive
13,CCN(CC)S(=O)(=O)c1ccc(N(C)Cc2cccc(OC)c2OC)nc1,20 µM (active)
14,CCCS(=O)(=O)N1CCC(C(=O)NCCCN(C)Cc2ccccc2)CC1,28.2 µM (active)
15,Cc1ccn(CCC(=O)N2c3ccccc3CC2C)n1 (configuration not stated),inactive
16,CC(C)(C)c1ccc(Oc2ccc(N)cc2)cc1,2.51 µM (active)
17,O=c1n(Cc2cccc(C(F)(F)F)c2)c2ccccc2c2nc(-c3ccccc3)nn12,inactive
18,CCS(=O)(=O)N(C)[C@@H]1c2cc(C#N)ccc2OC(C)(C)[C@H]1O,inactive
19,Nc1ccc2c(c1)C(=Cc1cccnc1)c1ccccc1-2,inactive
20,Cc1cccn2c(=O)c(C(=O)NC(C)c3ccccc3)cnc12 (configuration not stated),inactive
21,CC1=C/C(=N\OS(=O)(=O)c2ccccc2)C=CC1=O,15.8 µM (active)

row,SMILES,Potency
1,O=c1c(CCc2ccccc2)nc2cnc(N3CCNCC3)nc2n1Cc1cccs1,inactive
2,C#CCN(C[C@@H]1[C@@H](OC(=O)NC2CC2)[C@@H](OC(=O)NC2CC2)Cn2c(=O)ccc(=O)n21)S(=O)(=O)c1ccc(C)cc1,20 µM (active)
3,COc1ccc(-c2nc3cnc(N(C)C)nc3n(Cc3cccs3)c2=O)cc1,inactive
4,CCCCC(O)(CCCC)C(=O)NN(C(=O)CCl)c1ccccc1,31.6 µM (active)
5,CC(C)[C@@H]1NC(=O)[C@H](Cc2ccccc2)NC(=O)[C@@H](CC(=O)O)NC(=O)CNC(=O)[C@H](CCCNC(=N)N)NC1=O,inactive
6,Cc1noc(C)c1-c1nccc(N2CCOCC2)n1,inactive
7,O=C(c1cnccn1)N1CCC[C@@]2(CCN(Cc3ccncc3)C2)C1,inactive
8,CCOC(=O)c1cc2c(=O)n3ccccc3nc2n(CC2CCCO2)c1=NC(=O)c1ccccc1F (configuration not stated),inactive
9,CO[C@H]1[C@H](NC(=O)C(C)C)c2ccccc2C12CCN(Cc1cnc(N(C)C)s1)CC2,inactive
10,CCC1CN(CCNC(=O)c2cccnc2C)Cc2cc(OC)ccc2O1 (configuration not stated),inactive
11,CCn1c(SCC(=O)Nc2nc(C)cs2)nnc1C(C)NC(=O)c1ccccc1 (configuration not stated),inactive
12,COc1ccc2[nH]cc(CCNCc3ccc(Br)cc3)c2c1,inactive
13,CN(Cc1ccco1)c1cc(-c2ccccc2C(F)(F)F)ncn1,inactive
14,CN(CCO)c1ccc(/C=N/Nc2nncc3ccccc23)cc1,10 µM (active)
15,CN(C)C(=O)c1ccc(-c2cncnc2Nc2ccccc2)cc1,inactive
16,CO[C@H]1C=CO[C@@]2(C)Oc3c(C)c(O)c4c(O)c(c(/C=N/N5CCN(C)CC5)c(O)c4c3C2=O)NC(=O)/C(C)=C\C=C[C@H](C)[C@H](O)[C@@H](C)[C@@H](O)[C@@H](C)[C@H](OC(C)=O)[C@@H]1C,inactive
17,C/C=C/c1ccc(OCC(=O)OCC(=O)Nc2c(C)nn(-c3ccccc3)c2C)c(OC)c1,inactive
18,COC(=O)c1ccccc1-c1cc(C)cc2c1OC(CNC(=O)C1CCOC1)C2 (configuration not stated),inactive
19,O=c1c2ccccc2nc(/C=C/c2ccco2)n1-c1ccccc1O,inactive
20,CCCCN(CC(=O)NC(C)(C)C)C(=O)C(=O)Nc1ccc2c(c1)OCCO2,inactive
